These results are taken from ChEMBL document CHEMBL3988442, “University of Dundee, Small-Polar-MMV Screening Library” (2021).

Among all 48,000 compounds or so, about 13,000 (27%) showed an effect of 50% or more. The list shows a part of the results.

The test deals with Wolbachia pipientis. Briefly: Anti-Wolbachia Cell-Based Screen. The note with it: 5 µM. The format is functional. Set-up: scale not given: in the data most compounds retested in dose-response had high values.
Consider `Cl.Cl.Cn1cnc2c(N3CCCC3)nc(C3CCNCC3)cc21`, for which the “Percent Effect” value is listed as -10.47%.

With `Cc1nc(NS(=O)(=O)c2cc(C)c(Br)cc2C)no1`, the “Percent Effect” value is listed as 12.58%.

On to `Cc1[nH]c2c(C)ccc(C)c2c1CC(=O)NCC(O)c1cccnc1` (centres undefined), for which the “Percent Effect” value is listed as 0.3243%.

Take `Cc1nc(-c2ccsc2)ccc1C(=O)NCCN1CCOCC1`: the “Percent Effect” value was -7.078%.

Consider `Cc1ccc(NC2CCN(C(=O)c3cc[nH]n3)CC2)nn1`, for which the “Percent Effect” value is recorded as -5.889%.

As for `Nc1nc(CN2CCN(c3nccs3)CC2)cs1`, the “Percent Effect” value is -10.1%.

On to `COc1cc(NCCNC(=O)c2cc[nH]c2C)cc(OC)c1`, for which the “Percent Effect” value stood at -11.29%.

As to `Cn1c2c(c(=O)n1C)CN(C(=O)c1cccc(F)c1)CCC2`, the “Percent Effect” value is 83.47%.

As for `Cc1cc(C(C)NC(=O)CCN2C(=O)c3ccccc3C2=O)c(C)o1` (centres undefined), the “Percent Effect” value is recorded as -2.425%.

Regarding `Cc1nc(C(C)C)sc1C(=O)N1CCN(C2CCSCC2)CC1`, the “Percent Effect” value came out at 90.05%.

Turning to `CCC[C@H]1CN(C2CCOCC2)C[C@@H]1NC(=O)CCc1cnccn1`, the “Percent Effect” value is on record as -6.675%.

For `Cc1ncc(CNc2ccc(C(=O)NCc3ccco3)cc2C)s1`, the “Percent Effect” value is given as -10.56%.

`Cc1c(C(C)NCC2CCCC2)cnn1-c1ccc(F)cc1F` (centres undefined): the “Percent Effect” value came out at 0.5195%.

In the case of `Fc1cccc2c1CCC2NCc1ccc(N2CCOCC2)cc1` (centres undefined), the “Percent Effect” value is 19.23%.

Take `CN(C(=O)c1cccc(NCc2cccs2)c1)C(C1CC1)C1CC1`: the “Percent Effect” value is given as 113%.

Take `Cc1ccccc1C(Nc1ncnc2c1CCNC2)c1ccccc1` (centres undefined): the “Percent Effect” value is reported as 93.65%.

Turning to `Cc1cc(O)cc(=O)n1CCCC(=O)Nc1n[nH]c2cccc(F)c12`, the “Percent Effect” value was determined as 106.9%.

For `Cc1ccccc1C(=O)N1CCOC2(CNCCOC2)C1` (centres undefined), the “Percent Effect” value is -17.32%.

For the compound `Fc1cccc(OC2CCN(CCn3cc4ccccc4n3)CC2)c1`, the “Percent Effect” value was determined as 89.5%.

On to `Cc1ncc(Cl)c(C(=O)N2CC(=O)N(C)c3ccccc32)n1`, for which the “Percent Effect” value came to -4.054%.

In the case of `CNc1cc(CNC(=O)c2ccccc2OC)nc(-c2ccncc2)n1`, the “Percent Effect” value turned out to be 104.1%.

Regarding `Cc1cnc(CNC(=O)CC2CCc3ccccc32)cn1` (centres undefined), the “Percent Effect” value was 1.8%.

On to `COCC(=O)N1CCC2(CC1)CCN(Cc1ccccn1)C2=O.O=C(O)C(F)(F)F`, for which the “Percent Effect” value was -18.96%.

Consider `O=C(Cc1ccc2c(c1)OCCO2)NC1CCCC1`, for which the “Percent Effect” value is recorded as -1.576%.

With `N#CCCN(Cc1cccnc1)C(=O)c1cccc(-n2cnnn2)c1`, the “Percent Effect” value came out at -18.3%.

For the compound `CC(C)c1nnc2n1CCN(C(=O)c1ccc(OCC3CC3)nc1)C2`, the “Percent Effect” value is -21%.

In the case of `Cc1cc(C)n(CC2CCCN2C(=O)c2c[nH]c3ncccc23)n1` (centres undefined), the “Percent Effect” value was -7.335%.

Take `CC(C)OCc1cccc(NC(=O)N(C)Cc2ncnn2C)c1`: the “Percent Effect” value is -5.342%.

In the case of `CCOC(=O)N1CCN(CC(=O)Nc2ccc(F)cc2Cl)CC1`, the “Percent Effect” value is -11.41%.
